In PubChem BioAssay (Tox21):
Several values for one entry are separate records, joined by “and”; a condition that tells them apart may be missing. Equal entries are not always repeated. Results filed as inconclusive are left out. Activity calls are given as the source filed them. Unless noted, the call rests on the fitted dose curve; in most records, active means well fitted curve in the direction sought with a large enough effect in the repeat runs; inconclusive means weak or mixed curves; inactive means no such curve, though single readings can be large; an effect the other way counts as inactive or inconclusive.

Experiments:
[1] = qHTS assay to identify small molecule antagonists of the glucocorticoid receptor (GR) signaling pathway - cell viability counter screen (AID 720693); further: nearly all actives have a fitted effect of over 55% in size
[2] = qHTS assay for identifying genotoxic compounds that show differential cytotoxicity against isogenic chicken DT40 cell lines with known DNA damage response pathways - wild type cell line (AID 743012); further: nearly all actives have a fitted effect of over 60% in size; further: potency means the concentration at half of the fitted maximal effect
Summary of the method: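 300 wt DT40 cells/well; cpd (DMSO) pintool-transferred after ~0.5 h at 37 C/5% CO2; 40 h incubation; CellTiter-Glo added, 30 min RT; luminescence read.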

[3] = qHTS assay for identifying genotoxic compounds that show differential cytotoxicity against isogenic chicken DT40 cell lines with known DNA damage response pathways - Rev3 mutant cell line (AID 743014); further: nearly all actives have a fitted effect of over 55% in size; further: potency means the concentration at half of the fitted maximal effect
[4] = qHTS assay for identifying genotoxic compounds that show differential cytotoxicity against isogenic chicken DT40 cell lines with known DNA damage response pathways - Rad54/Ku70 mutant cell line (AID 743015); further: nearly all actives have a fitted effect of over 60% in size; further: potency means the concentration at half of the fitted maximal effect
[5] = qHTS assay to identify small molecule antagonists of the androgen receptor (AR) signaling pathway - cell viability counter screen (AID 743033; further: nearly all actives have a fitted effect of over 45% in size)
[6] = qHTS assay to identify small molecule antagonists of the androgen receptor (AR) signaling pathway using the MDA cell line - cell viability counter screen (AID 743041; further: nearly all actives have a fitted effect of over 45% in size)
Summary of the method: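 qHTS viability read-out; MDA-kb2 AR-luc; R1881-stimulated; 16 h exposure at 37C, 0% CO2; CellTiter-Fluor, 30 min; fluorescence intensity.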

[7] = qHTS assay to identify small molecule antagonists of the thyroid receptor (TR) signaling pathway - cell viability counter screen (AID 743064); further: nearly all actives have a fitted effect of over 50% in size; further: potency means the concentration at half of the fitted maximal effect
Summary of the method: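 GH3.TRE-Luc cells, 4 h pre-plating; cpd + T3 1 nM final; 37 °C 23.5 h; CellTiter-Fluor 30 min; fluorescence read.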

[8] = qHTS assay to identify small molecule antagonists of the thyroid receptor (TR) signaling pathway (AID 743065); further: nearly all actives have a fitted effect of over 55% in size; further: potency means the concentration at half of the fitted maximal effect
Summary of the method: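 GH3.TRE-Luc rat pituitary cells carrying two TR response elements driving luciferase were plated for 4 h, given compound plus 1 nM T3 (final), and incubated 23.5 h at 37 C. ONE-Glo luminescence measured reporter inhibition; CellTiter-Fluor fluorescence tracked cytotoxicity.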

[9] = system: thyroid hormone receptor (rat, GH3 cells); assay: qHTS assay to identify small molecule agonists of the thyroid receptor (TR) signaling pathway (AID 743066; calls by dose curve)
[10] = qHTS assay to identify small molecule antagonists of the estrogen receptor alpha (ER-alpha) signaling pathway - cell viability counter screen (AID 743074; calls by dose curve; further: nearly all actives have a fitted effect of over 45% in size)
[11] = target: Estrogen receptor (Homo sapiens) (UniProt P03372); assay: qHTS assay to identify small molecule agonists of the estrogen receptor alpha (ER-alpha) signaling pathway (AID 743075; calls by dose curve)
Estrogen receptor (Homo sapiens), sequence (P03372 whole entry, looked up): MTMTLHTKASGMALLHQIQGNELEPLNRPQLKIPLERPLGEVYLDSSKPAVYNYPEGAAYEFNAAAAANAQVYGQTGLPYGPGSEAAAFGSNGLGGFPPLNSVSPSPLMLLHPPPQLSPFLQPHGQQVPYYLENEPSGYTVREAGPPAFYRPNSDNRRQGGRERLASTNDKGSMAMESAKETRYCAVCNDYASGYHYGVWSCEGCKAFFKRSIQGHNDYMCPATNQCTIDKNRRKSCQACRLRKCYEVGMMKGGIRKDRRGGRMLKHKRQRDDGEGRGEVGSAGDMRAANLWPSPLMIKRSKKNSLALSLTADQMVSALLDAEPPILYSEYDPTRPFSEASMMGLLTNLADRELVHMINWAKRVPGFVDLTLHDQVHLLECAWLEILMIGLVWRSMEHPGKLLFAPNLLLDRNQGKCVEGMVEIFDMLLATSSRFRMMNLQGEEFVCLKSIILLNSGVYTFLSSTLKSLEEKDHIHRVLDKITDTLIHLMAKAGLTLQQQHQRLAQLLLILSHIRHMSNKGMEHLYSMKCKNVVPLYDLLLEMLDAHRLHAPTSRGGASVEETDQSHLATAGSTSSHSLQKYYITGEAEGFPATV

[12] = target: Estrogen receptor (Homo sapiens) (UniProt P03372); assay: qHTS assay to identify small molecule agonists of the estrogen receptor alpha (ER-alpha) signaling pathway using the BG1 cell line (AID 743079); further: nearly all actives have a fitted effect of over 20% in size
[13] = qHTS assay to identify small molecule antagonists of the estrogen receptor alpha (ER-alpha) signaling pathway using the BG1 cell line (AID 743080; calls by dose curve;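 further: BG1 cells stimulated with 17beta-estradiol alongside compound; series mostly up to about 70 µM; nearly all actives have a fitted effect of over 25% in size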)
Summary of the method: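 Quantitative HTS on the Tox21 10K library: BG1 cells with endogenous ER-alpha and ERE-luciferase reporter, 17beta-estradiol stimulation, 21.5 h compound exposure, luminescence endpoint with parallel fluorescence cytotoxicity counter-read.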

[14] = qHTS assay to identify small molecule antagonists of the estrogen receptor alpha (ER-alpha) signaling pathway using the BG1 cell line - cell viability counter screen (AID 743081);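 further: compound given together with 17beta-estradiol as the ER stimulus; series mostly up to about 70 µM; nearly all actives have a fitted effect of over 45% in size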
Aromatase (Homo sapiens) = Aromatase (Homo sapiens) (UniProt P11511); assay: qHTS assay to identify aromatase inhibitors (AID 743083); further: nearly all actives have a fitted effect of over 55% in size; further: potency means the concentration at half of the fitted maximal effect
Aromatase (Homo sapiens), sequence (P11511 whole entry, looked up): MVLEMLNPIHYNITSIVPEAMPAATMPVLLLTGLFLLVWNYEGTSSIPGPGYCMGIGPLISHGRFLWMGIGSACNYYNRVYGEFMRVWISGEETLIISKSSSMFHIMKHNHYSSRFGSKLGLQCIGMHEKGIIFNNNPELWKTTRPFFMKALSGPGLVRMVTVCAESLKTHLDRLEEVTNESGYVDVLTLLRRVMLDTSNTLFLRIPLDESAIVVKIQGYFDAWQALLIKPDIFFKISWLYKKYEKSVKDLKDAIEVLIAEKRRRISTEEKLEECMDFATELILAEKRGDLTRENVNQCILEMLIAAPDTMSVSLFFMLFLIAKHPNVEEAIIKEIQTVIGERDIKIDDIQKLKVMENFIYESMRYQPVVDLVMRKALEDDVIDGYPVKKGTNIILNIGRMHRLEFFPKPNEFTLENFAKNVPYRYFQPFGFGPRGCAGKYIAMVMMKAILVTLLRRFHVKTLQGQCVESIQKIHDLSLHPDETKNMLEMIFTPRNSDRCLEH

[15] = target: Estrogen receptor (Homo sapiens) (UniProt P03372); assay: qHTS assay to identify small molecule antagonists of the estrogen receptor alpha (ER-alpha) signaling pathway (AID 743069; active means well fitted curve in the direction sought with a large enough effect in the signal ratio in the repeat runs, not every such curve was filed as active; the % refers to the signal ratio)
Summary of the method: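 Screening used a UAS-driven beta-lactamase reporter integrated into HEK293 cells expressing ER-alpha, stimulated with 17beta-estradiol alongside test compounds over 18 hr at 37C; signal came from LiveBLAzer B/G FRET fluorescence.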

Measured: Potency

Cc1ccc(NC=O)c(C)c1
inactive: [1] | [2] | [3] | [4] | [5] | [6] | [7] | [8] | [9] | [10] | [11] | [12] | [13] | [14] | Aromatase (Homo sapiens)

CCCCCCCCCCCC(=O)OCC
inactive: [1] | [2] | [3] | [4] | [5] | [6] | [7] | [8] | [9] | [10] | [11] | [12] | [13] | [14] | Aromatase (Homo sapiens)

C=CC(C)CCC=C(C)C (stereo unspecified)
inactive: [1] | [2] | [3] | [4] | [5] | [6] | [7] | [8] | [9] | [10] | [14] | Aromatase (Homo sapiens)

O=C(O)c1ccc2cc(O)ccc2c1
inactive: [1] | [2] | [3] | [4] | [5] | [6] | [7] | [8] | [9] | [15] | [10] | [11] | [13] | [14] | Aromatase (Homo sapiens)

N#CCCCC(C#N)CCC#N (stereo unspecified)
inactive: [1] | [2] | [3] | [4] | [5] | [6] | [7] | [8] | [9] | [10] | [11] | [13] | [14] | Aromatase (Homo sapiens)

O=C(NC1CCN(CCc2c[nH]c3ccccc23)CC1)c1ccccc1
inactive: [1] | [5] | [6] | [9] | [10] | Aromatase (Homo sapiens)
active: [2] 23.7 µM | [3] 33.5 µM | [4] 29.8 µM | [7] 26.6 µM | [8] 26.6 µM

COC(=O)C(C)(C)C
inactive: [1] | [2] | [3] | [4] | [5] | [6] | [7] | [8] | [9] | [10] | [14] | Aromatase (Homo sapiens)

Cc1cc(C)c(C)c(O)c1
inactive: [1] | [2] | [3] | [4] | [5] | [6] | [7] | [8] | [9] | [10] | [11] | [12] | [13] | [14] | Aromatase (Homo sapiens)

CC(=O)S[C@H](C(=O)N[C@H]1Cc2ccccc2[C@H]2CCC[C@@H](C(=O)O)N2C1=O)C(C)C
inactive: [1] | [2] | [3] | [4] | [5] | [6] | [7] | [8] | [9] | [10] | [14] | Aromatase (Homo sapiens)

O=C1C=CCCC1
inactive: [1] | [2] | [3] | [4] | [5] | [6] | [7] | [8] | [9] | [10] | [11] | [12] | [13] | [14] | Aromatase (Homo sapiens)

O=Cc1ccc(Cl)c([N+](=O)[O-])c1
inactive: [1] | [5] | [6] | [7] | [8] | [9] | [10] | [11] | [14]
active: [2] 4.33 µM | [3] 4.33 µM | [4] 3.06 µM

CC(=O)c1cccnc1
inactive: [1] | [2] | [3] | [4] | [5] | [6] | [7] | [8] | [9] | [15] | [10] | [11] | [12] | [13] | [14] | Aromatase (Homo sapiens)

CC(C)(C)c1ccc(CCC=O)cc1
inactive: [1] | [2] | [3] | [4] | [5] | [6] | [7] | [8] | [9] | [15] | [10] | [11] | [12] | [14]

CC(C)Cc1nccs1
inactive: [1] | [2] | [3] | [4] | [5] | [6] | [7] | [8] | [9] | [10] | [14] | Aromatase (Homo sapiens)

CCn1nc(Cc2ccccc2)cc1C1CCN(C[C@H]2C[C@H](N(C)[C@@H](C(=O)O)C(C)C)C[C@@H]2c2cccc(F)c2)CC1
inactive: [1] | [5] | [6] | [9] | [10] | [11] | [12] | [13] | Aromatase (Homo sapiens)
active: [2] 61.1 µM | [3] 61.1 µM | [4] 24.3 µM | [7] 27.3 µM | [8] 61.1 µM

Nc1nc(Cl)nc2c1ncn2[C@H]1C[C@H](O)[C@@H](CO)O1
active: [2] 13.3 nM and 1.9 nM | [3] 16.8 nM and 1.7 nM | [4] 21.1 nM and 2.7 nM | [7] 422 nM and 136 nM | [8] 298 nM and 48.2 nM
inactive: [1] | [5] | [6] | [9] | [10] | [14] | Aromatase (Homo sapiens)

O=[N+]([O-])c1ccc(Cl)cc1Cl
inactive: [1] | [2] | [3] | [4] | [5] | [6] | [7] | [8] | [9] | [14] | Aromatase (Homo sapiens)

FC1(F)C(F)(F)C(F)(F)C2(F)C(F)(C1(F)F)C(F)(F)C(F)(F)C1(F)C(F)(F)C(F)(F)C(F)(F)C(F)(F)C12F (stereo unspecified)
inactive: [1] | [2] | [3] | [4] | [5] | [6] | [7] | [8] | [9] | [10] | [14] | Aromatase (Homo sapiens)

CC1(C)C(=O)NC(=O)N1CO
inactive: [1] | [2] | [3] | [4] | [5] | [6] | [7] | [8] | [9] | [15] | [10] | [11] | [13] | [14] | Aromatase (Homo sapiens)

Cc1c(-c2cccnc2)c2ccccc2n1CCCCC(=O)O
inactive: [1] | [2] | [4] | [5] | [6] | [7] | [8] | [9] | [10] | [14]
active: [3] 30.6 µM | Aromatase (Homo sapiens) 43.3 µM
